# This is a sample that favours compounds with a hit; in the whole collection about 2% have one here.
# CHT allo act – human CHT allosteric activation; B-score at 10 µM; hit rate 0.49% among 310,000; Q9GZV3; CHT-expressing cells, membrane potential dye, choline EC20; stronger effect = higher value; LV-AA mutant CHT in HEK293 cells; AID 488977;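 active = initial fluorescence not abnormally high and integrated response B-score, plate-corrected, over 3 SD above library mean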
# CHT inh – inhibits the human high affinity choline transporter; Q9GZV3; CHT-expressing cells, membrane potential dye, choline response; stronger effect = lower value; B-score at 10 µM; hit rate 0.86% among 310,000;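 active = B-score over 3 SD under the library average, and starting fluorescence ratio not unusually high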;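 also: choline stimulus applied at its EC90 after an EC20 pre-addition; B-score computed on integrated fluorescence ratio after choline addition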
# EP2 modulator – modulators of human EP2 prostaglandin E2 receptor. hit rate 0.83% among 260,000. induction, % at 25 µM. EP2-expressing cells, cAMP HTRF FRET, PGE2 co-stimulation. AID 940;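 active = compounds whose cAMP rise, as percent of the full-agonist control response, exceeds 60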;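 also: rat C6 glioma line stably carrying human EP2 under a CMV promoter; the protocol text gives 20 µM as final concentration; 100% = response of wells given 1 µM PGE2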
# Target sequence (P43116 whole entry, looked up): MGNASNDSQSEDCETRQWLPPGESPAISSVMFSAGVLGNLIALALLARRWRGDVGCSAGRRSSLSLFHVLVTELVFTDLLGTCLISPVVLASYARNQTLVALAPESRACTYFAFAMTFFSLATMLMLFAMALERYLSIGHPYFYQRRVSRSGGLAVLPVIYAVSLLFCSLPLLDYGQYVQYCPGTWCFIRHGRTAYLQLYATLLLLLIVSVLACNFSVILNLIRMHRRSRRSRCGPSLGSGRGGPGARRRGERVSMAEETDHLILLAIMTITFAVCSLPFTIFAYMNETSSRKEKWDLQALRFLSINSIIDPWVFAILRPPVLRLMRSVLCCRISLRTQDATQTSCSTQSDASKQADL
# PGE2 EP2 inh – blocks the human prostaglandin E2 receptor EP2 | P43116 | C6 glioma cells expressing human EP2, cAMP TR-FRET; cells stimulated with saturating PGE2 | inhibition, % at 25 µM | hit rate 0.52% among 260,000 | AID 1422;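 active = percent inhibition above 40 after rounding to a whole number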;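 also: rat C6 glioma host cells with rolipram phosphodiesterase inhibitor present; the protocol text gives 20 µM as final concentration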
# CHT act confirm – human CHT activation, confirmatory screen | shares compounds with CHT allo act | CHT-expressing cells, membrane potential dye fluorescence (FDSS); % of choline EC20–EC90 response window; HEK293 expressing CHT LV-AA mutant; choline added at its EC20 | activation, % at 10 µM | hit rate 91% among 2,500;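 active = primary screen active, with duplicate mean activation above negative control mean plus 3 SD, cut at about 11% in these data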
# HEK293 MP dye – CHT activator counter-screen hit in parental HEK293 cells; shares compounds with CHT allo act; membrane potential dye fluorescence (FDSS); measured after EC20 choline addition; ratio readout change at 10 µM, hits read low; hit rate 62% among 2,500;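 active = duplicate-averaged ratio beyond 3 SD from buffer wells, up or down, though filed actives are nearly all decreases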
# * hit, by the source's call; i = inactive; . = no result given.
SMILES,CHT allo act,CHT inh,EP2 modulator,PGE2 EP2 inh,CHT act confirm,HEK293 MP dye
Cc1cc(C(F)(F)F)nc(SCCNC(=O)c2ccccc2F)n1,.,.,6,6,.,.
C=CCNC(=O)CSc1nc2ccccc2c(=O)n1CCc1ccc(OC)c(OC)c1,i,i,.,.,.,.
CCN(CC(=O)Nc1ccccc1C(F)(F)F)C(=O)CCOc1ccc(C)cc1,i,i,.,.,7,i
CCN(CC)c1nc(N)c2c(N)nc3c(c2c1C#N)CC(c1ccccc1)O3 (stereo unspecified),6.5*,i,19,13,26*,i
Cc1cccn2c(=O)c3cc(C(=O)N4COCC4(C)C)sc3nc12,i,i,-48,2,35*,-30*
O=C(Nc1cccc([N+](=O)[O-])c1)Nc1cccc([N+](=O)[O-])c1,i,i,-59,6,.,.
O=C1CC2(CCN(C(=O)c3ccccc3Cl)CC2)Oc2ccccc21,i,i,.,.,-9,i
Cc1nc2ccccc2c2oc(C(=O)N3CCC(N4CCCCC4)CC3)cc12,7*,i,-21,15,49*,-41*
Cc1cc2c(cc3c(=O)n(CC(=O)N4CCOCC4)nc(C)n32)s1,.,.,-1,.,.,.
O=c1[nH]c2cc3c(cc2cc1CN(CCCO)Cc1nnnn1Cc1ccc(F)cc1)OCCO3,.,.,-27,20,.,.
C[N+](C)(C)CCCCCCCCCC[N+](C)(C)C,7.8*,i,-17,23,43*,-52*
O=C(NNC(=O)c1cccs1)Nc1cccc(Cl)c1,i,i,13,.,.,.
COc1ccc(C(=O)OCC(=O)Nc2ccc(Cl)c(C(F)(F)F)c2)c(OC)c1OC,7.6*,i,-4,10,4,i
CCOC(=O)c1sc2ncnc(N3CCN(CC)CC3)c2c1C,i,i,-26,7,45*,-43*
Cc1ccc(CNC(=O)C(=O)NCCC2CCCCN2S(=O)(=O)c2ccccc2)cc1 (stereo unspecified),8.5*,i,.,.,10,i
CCOC(=O)c1ccc2c(c1)n(CCCS(=O)(=O)[O-])c(/C=C/c1ccc(Cl)cc1)[n+]2CC,11*,i,4,7,71*,-86*
COc1ccccc1-n1c(SCC(=O)Nc2cccc(O)c2)nnc1-c1ccccc1O,.,.,-50,4,.,.
CC(C)CC(c1nnnn1C(C)(C)C)N1CCN(C2CCCC2)CC1 (stereo unspecified),6.6*,i,33,10,15*,i
CN(C)S(=O)(=O)c1cccc(NC(=O)CC23CC4CC(CC(C4)C2)C3)c1,i,i,.,.,.,.
Cc1cccc(Cn2c(SCCN3CCCCC3)nc3c2c(=O)[nH]c(=O)n3C)c1,9*,i,0,9,61*,-62*
CCn1cnc2sc(C)c(-c3ccc(C)c(C)c3)c2c1=O,.,.,16,7,.,.
CCOC(=O)c1c(NC(=O)CSc2nnc3c(n2)[nH]c2ccc(OC)cc23)sc(C(C)=O)c1C,.,.,-8,12,.,.
O=S(=O)(Nc1ccc(O)c(CN2CCCCC2)c1)c1ccccc1,i,i,-8,8,.,.
CC1(C)CC2CC(C)(CN2/C=N/c2sc3c(c2C#N)CC(C)(C)NC3(C)C)C1 (stereo unspecified),8*,i,-4,10,35*,i
COc1ccc(-c2nc3cccc(C)n3c2NCc2ccco2)cc1OC,7.6*,i,13,15,36*,-42*
SMILES,CHT allo act,CHT inh,EP2 modulator,PGE2 EP2 inh,CHT act confirm,HEK293 MP dye
Nc1cc(N)nc(SCc2c(Cl)cccc2Cl)n1,.,.,-37,7,.,.
CCCCCn1c2c(c(=N)c3ccccc31)CCC2,6.7*,i,4,9,41*,-65*
COCCNc1nc2c(c(=O)[nH]c(=O)n2C)n1Cc1ccccc1Cl,.,.,-9,5,.,.
CCOc1ccc(NC2=C(OC)C(=O)c3ccccc3C2=O)cc1,i,i,-13,9,14*,-67*
O=S(=O)(Nc1nc2ccccc2nc1NCc1ccco1)c1ccccc1,i,i,27,1,.,.
CC(SC(=S)N1CCCCCC1)C(=O)O (stereo unspecified),.,.,-3,9,.,.
Cc1cc(NCC2CCCCC2)nc2ccccc12,i,i,.,.,.,.
